# From PMC5540273 (PLoS ONE, 2017)
# “And” between values parts separate entries of the source, which are not always exact repeats. Equal entries are not always repeated. Where two headings read alike, the source gives them in different places.
# Columns and labels:
# KIT-autoinhibited = details: concentration: 1 μM, replicates: in singlicate, n = 1
# KIT = details: concentration: 1 μM, replicates: in singlicate, n = 1
# LATS1 = details: concentration: 1 μM, replicates: in singlicate, n = 1
# LATS2 = details: concentration: 1 μM, replicates: in singlicate, n = 1
# LCK = details: concentration: 1 μM, replicates: in singlicate, n = 1
# LIMK1 = details: concentration: 1 μM, replicates: in singlicate, n = 1
# LIMK2 = details: concentration: 1 μM, replicates: in singlicate; n = 1
# LKB1 = tested on: T1, LKB1; details: concentration: 1 μM, replicates: in singlicate, n = 1
# T1 construct: gene STK11
# LOK = tested on: T2, LOK; details: concentration: 1 μM, replicates: in singlicate, n = 1
# T2 construct: gene STK10
# LRRK2 = details: concentration: 1 μM, replicates: in singlicate, n = 1
# LTK = details: concentration: 1 μM, replicates: in singlicate, n = 1
# LYN = details: concentration: 1 μM, replicates: in singlicate, n = 1
# LZK = tested on: T3, LZK; details: concentration: 1 μM, replicates: in singlicate, n = 1
# T3 construct: gene MAP3K13
# MAK = details: concentration: 1 μM, replicates: in singlicate, n = 1
# MAP3K15 = details: concentration: 1 μM, replicates: in singlicate, n = 1
# MAP3K1 = details: concentration: 1 μM, replicates: in singlicate; n = 1
# MAP3K2 = details: concentration: 1 μM, replicates: in singlicate, n = 1
# MAP3K3 = details: concentration: 1 μM, replicates: in singlicate, n = 1
# MAP3K4 = details: concentration: 1 μM, replicates: in singlicate, n = 1
# MAP4K2 = details: concentration: 1 μM, replicates: in singlicate, n = 1
# 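Note: KINOMEscan kinase panel screen.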
compound,measurement,setting,value
Cn1cc(-c2ccc3c(c2)CCN3C(=O)Cc2ccccc2Cl)c2c(N)ncnc21 [GSK2608885],%Inh,KIT-autoinhibited,4%
same,%Inh,KIT,99.9%
same,%Inh,LATS1,15%
same,%Inh,LATS2,25%
same,%Inh,LCK,99.5%
same,%Inh,LIMK1,32%
same,%Inh,LIMK2,6%
same,%Inh,LKB1,17%
same,%Inh,LOK,99.8%
same,%Inh,LRRK2,0%
same,%Inh,LTK,55%
same,%Inh,LYN,99.2%
same,%Inh,LZK,0%
same,%Inh,MAK,16%
same,%Inh,MAP3K15,0%
same,%Inh,MAP3K1,7%
same,%Inh,MAP3K2,91.1%
same,%Inh,MAP3K3,82%
same,%Inh,MAP3K4,86%
same,%Inh,MAP4K2,10%
Cc1cn2c(=O)cc(N3CCOCC3)nc2n1Cc1cccc(Cl)c1Cl [GSK2334006],%Inh,KIT-autoinhibited,0%
same,%Inh,KIT,39%
same,%Inh,LATS1,0%
same,%Inh,LATS2,0%
same,%Inh,LCK,46%
same,%Inh,LIMK1,0%
same,%Inh,LIMK2,6%
same,%Inh,LKB1,0%
same,%Inh,LOK,0%
same,%Inh,LRRK2,30%
same,%Inh,LTK,7%
same,%Inh,LYN,4%
same,%Inh,LZK,0%
same,%Inh,MAK,9%
same,%Inh,MAP3K15,2%
same,%Inh,MAP3K1,18%
same,%Inh,MAP3K2,6%
same,%Inh,MAP3K3,0%
same,%Inh,MAP3K4,0%
same,%Inh,MAP4K2,0%
Cc1nnc(-c2ccc(C)c(-c3ccc(C(=O)Nc4ccc(NS(C)(=O)=O)cc4)cc3)c2)o1 [GW702865],%Inh,KIT-autoinhibited,0%
same,%Inh,KIT,58%
same,%Inh,LATS1,0%
same,%Inh,LATS2,1%
same,%Inh,LCK,17%
same,%Inh,LIMK1,0%
same,%Inh,LIMK2,0%
same,%Inh,LKB1,26%
same,%Inh,LOK,6%
same,%Inh,LRRK2,0%
same,%Inh,LTK,3%
same,%Inh,LYN,25%
same,%Inh,LZK,21%
same,%Inh,MAK,35%
same,%Inh,MAP3K15,0%
same,%Inh,MAP3K1,0%
same,%Inh,MAP3K2,0%
same,%Inh,MAP3K3,0%
same,%Inh,MAP3K4,19%
same,%Inh,MAP4K2,0%
CSc1ccc(-c2cc3ncnc(SCC(=O)O)c3s2)cc1,%Inh,KIT-autoinhibited,0%
same,%Inh,KIT,51%
same,%Inh,LATS1,7%
same,%Inh,LATS2,4%
same,%Inh,LCK,0%
same,%Inh,LIMK1,0%
same,%Inh,LIMK2,0%
same,%Inh,LKB1,0%
same,%Inh,LOK,19%
same,%Inh,LRRK2,0%
same,%Inh,LTK,17%
same,%Inh,LYN,0%
same,%Inh,LZK,0%
same,%Inh,MAK,29%
same,%Inh,MAP3K15,0%
same,%Inh,MAP3K1,0%
same,%Inh,MAP3K2,0%
same,%Inh,MAP3K3,0%
same,%Inh,MAP3K4,10%
same,%Inh,MAP4K2,0%
CN1c2ccc(CNc3ccc(F)cc3)cc2-c2c(cnn2C)S1(=O)=O,%Inh,KIT-autoinhibited,15%
same,%Inh,KIT,0%
same,%Inh,LATS1,0%
same,%Inh,LATS2,0%
same,%Inh,LCK,7%
same,%Inh,LIMK1,0%
same,%Inh,LIMK2,0%
same,%Inh,LKB1,8%
same,%Inh,LOK,0%
same,%Inh,LRRK2,0%
same,%Inh,LTK,0%
same,%Inh,LYN,3%
same,%Inh,LZK,0%
same,%Inh,MAK,3%
same,%Inh,MAP3K15,0%
same,%Inh,MAP3K1,0%
same,%Inh,MAP3K2,11%
same,%Inh,MAP3K3,25%
same,%Inh,MAP3K4,12%
same,%Inh,MAP4K2,0%
Cl.Oc1cccc(Nc2ccnc3cc(-c4ccncc4)ccc23)c1 [GW494601],%Inh,KIT-autoinhibited,32%
same,%Inh,KIT,99.8%
same,%Inh,LATS1,6%
same,%Inh,LATS2,0%
same,%Inh,LCK,98.7%
same,%Inh,LIMK1,0%
same,%Inh,LIMK2,6%
same,%Inh,LKB1,0%
same,%Inh,LOK,31%
same,%Inh,LRRK2,75%
same,%Inh,LTK,69%
same,%Inh,LYN,86%
same,%Inh,LZK,36%
same,%Inh,MAK,61%
same,%Inh,MAP3K15,0%
same,%Inh,MAP3K1,1%
same,%Inh,MAP3K2,76%
same,%Inh,MAP3K3,70%
same,%Inh,MAP3K4,0%
same,%Inh,MAP4K2,88%
CC(C)Oc1ccc2c(-c3ccnc(Nc4ccc(N5CCN(C)CC5)cc4)n3)cnn2n1 [GW696155],%Inh,KIT-autoinhibited,43%
same,%Inh,KIT,91.1%
same,%Inh,LATS1,0%
same,%Inh,LATS2,43%
same,%Inh,LCK,92.6%
same,%Inh,LIMK1,85%
same,%Inh,LIMK2,100%
same,%Inh,LKB1,73%
same,%Inh,LOK,0%
same,%Inh,LRRK2,27%
same,%Inh,LTK,0%
same,%Inh,LYN,34%
same,%Inh,LZK,10%
same,%Inh,MAK,0%
same,%Inh,MAP3K15,11%
same,%Inh,MAP3K1,39%
same,%Inh,MAP3K2,83%
same,%Inh,MAP3K3,67%
same,%Inh,MAP3K4,74%
same,%Inh,MAP4K2,28%
Cl.Cl.Cl.Fc1ccc(-c2ncn(C3CCNCC3)c2-c2ccnc(Nc3ccccc3)n2)cc1 [SB-238039],%Inh,KIT-autoinhibited; 1 µM,2% and 0%
same,%Inh,KIT; 1 µM,12% and 0%
same,%Inh,LATS1; 1 µM,17% and 16%
same,%Inh,LATS2; 1 µM,0% and 12%
same,%Inh,LCK; 1 µM,69% and 32%
same,%Inh,LIMK1; 1 µM,13% and 0%
same,%Inh,LIMK2,0%
same,%Inh,LKB1; 1 µM,55% and 23%
same,%Inh,LOK; 1 µM,35% and 2%
same,%Inh,LRRK2; 1 µM,27% and 0%
same,%Inh,LTK; 1 µM,27% and 37%
same,%Inh,LYN; 1 µM,42% and 15%
same,%Inh,LZK; 1 µM,0% and 7%
same,%Inh,MAK; 1 µM,3% and 41%
same,%Inh,MAP3K15; 1 µM,0% and 4%
same,%Inh,MAP3K1,0%
same,%Inh,MAP3K2; 1 µM,63% and 27%
same,%Inh,MAP3K3; 1 µM,69% and 98.9%
same,%Inh,MAP3K4; 1 µM,2% and 0%
same,%Inh,MAP4K2; 1 µM,36% and 7%
Cc1ccc(C(=O)NCC(N)=O)cc1-n1c(C)cc(OCc2ccc(F)cc2F)c(Br)c1=O,%Inh,KIT-autoinhibited,0%
same,%Inh,KIT,6%
same,%Inh,LATS1,13%
same,%Inh,LATS2,0%
same,%Inh,LCK,25%
same,%Inh,LIMK1,16%
same,%Inh,LIMK2,0%
same,%Inh,LKB1,0%
same,%Inh,LOK,26%
same,%Inh,LRRK2,0%
same,%Inh,LTK,27%
same,%Inh,LYN,18%
same,%Inh,LZK,0%
same,%Inh,MAK,11%
same,%Inh,MAP3K15,0%
same,%Inh,MAP3K1,0%
same,%Inh,MAP3K2,0%
same,%Inh,MAP3K3,0%
same,%Inh,MAP3K4,22%
same,%Inh,MAP4K2,0%
